Source: PubChem BioAssay AID1159580 (chemical genetic matrix, 2015)
The campaign covered roughly 5,500 compounds. About 2,000 (36%) were called active. Not shown: some 18% with an inconclusive outcome. Cut-off read from the data, not from the text of the source: active = normalized growth mostly below about 0.91 (no sharp cut-off); inconclusive = no clear call, values can overlap the other calls; inactive = mostly above about 0.92. The list shows a part of the results.

Assay: chemical genetic growth profiling, strain panel (AID 1159580);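 note: tested at 20 µM; growth read once vehicle control cultures reached saturation at 30 °C; 1 = growth at the plate median or of vehicle wells; lower values mean less growth of the strain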
Conditions: S. cerevisiae deletion strains, growth OD
[1] = locus YAL021C, strain ccr4, stronger effect = lower value
[2] = locus YAL026C, strain drs2, stronger effect = lower value
[3] = locus YAL030W, strain snc1, stronger effect = lower value
[4] = locus YBL061C, strain skt5, stronger effect = lower value
[5] = locus YBR009C, strain hhf1, stronger effect = lower value
[6] = locus YBR023C, strain chs3, stronger effect = lower value
[7] = locus YBR171W, strain sec66, stronger effect = lower value
[8] = locus YBR231C, strain swc5, stronger effect = lower value
[9] = locus YBR279W, strain paf1, stronger effect = lower value
[10] = locus YCL011C, strain gbp2, stronger effect = lower value
[11] = locus YCL016C, strain dcc1, stronger effect = lower value
[12] = locus YCL061C, strain MRC1, stronger effect = lower value
[13] = locus YCL069W, strain vba3, stronger effect = lower value
[14] = locus YCR088W, strain abp1, stronger effect = lower value
[15] = locus YDL005C, strain med2, stronger effect = lower value
[16] = locus YDL040C, strain nat1, stronger effect = lower value
[17] = locus YDR001C, strain nth1, stronger effect = lower value
[18] = locus YDR069C, strain doa4, stronger effect = lower value
[19] = locus YDR137W, strain rgp1, stronger effect = lower value
[20] = locus YDR159W, strain sac3, stronger effect = lower value
[21] = locus YDR297W, strain sur2, stronger effect = lower value
[22] = locus YDR334W, strain swr1, stronger effect = lower value
[23] = locus YDR335W, strain msn5, stronger effect = lower value
[24] = locus YDR392W, strain spt3, stronger effect = lower value
[25] = locus YEL003W, strain gim4, stronger effect = lower value
[26] = locus YEL037C, strain rad23, stronger effect = lower value
[27] = locus YEL061C, strain CIN8 (second series), stronger effect = lower value
[28] = locus YER015W, strain faa2, stronger effect = lower value
[29] = locus YER016W, strain bim1, stronger effect = lower value
[30] = locus YER111C, strain swi4, stronger effect = lower value
[31] = locus YER155C, strain BEM2 (second series), stronger effect = lower value
[32] = locus YFR010W, strain ubp6, stronger effect = lower value
[33] = locus YGL167C, strain pmr1, stronger effect = lower value
[34] = locus YGL173C, strain kem1, stronger effect = lower value
[35] = locus YGL227W, strain vid30, stronger effect = lower value
[36] = locus YGL240W, strain doc1, stronger effect = lower value
[37] = locus YGL253W, strain hxk2, stronger effect = lower value
[38] = locus YHR013C, strain ard1, stronger effect = lower value
[39] = locus YHR027C, strain rpn1, stronger effect = lower value
[40] = locus YHR030C, strain SLT2, stronger effect = lower value
[41] = locus YHR079C, strain IRE1, stronger effect = lower value
[42] = locus YHR142W, strain chs7, stronger effect = lower value
[43] = locus YJL092W, strain hpr5, stronger effect = lower value
[44] = locus YJL095W, strain BCK1 (second series), stronger effect = lower value
[45] = locus YJL095W, strain BCK1, stronger effect = lower value
[46] = locus YJL115W, strain asf1, stronger effect = lower value
[47] = locus YJL129C, strain trk1, stronger effect = lower value
[48] = locus YJL154C, strain vps35, stronger effect = lower value
[49] = locus YJL164C, strain tpk1, stronger effect = lower value
[50] = locus YJL166W, strain qcr8, stronger effect = lower value
[51] = locus YJR066W, strain TOR1, stronger effect = lower value
[52] = locus YKL160W, strain elf1, stronger effect = lower value
[53] = locus YKR026C, strain gcn3, stronger effect = lower value
[54] = locus YKR091W, strain srl3, stronger effect = lower value
[55] = locus YLL001W, strain dnm1, stronger effect = lower value
[56] = locus YLL026W, stronger effect = lower value
[57] = locus YLL041C, strain sdh2, stronger effect = lower value
[58] = locus YLR027C, strain aat2, stronger effect = lower value
[59] = locus YLR113W, strain HOG1, stronger effect = lower value
[60] = locus YLR221C, strain rsa3, stronger effect = lower value
[61] = locus YLR258W, strain gsy2, stronger effect = lower value
[62] = locus YLR262C, strain YPT6 (second series), stronger effect = lower value
[63] = locus YLR320W, strain mms22, stronger effect = lower value
[64] = locus YLR342W, strain FKS1, stronger effect = lower value
[65] = locus YLR357W, strain rsc2, stronger effect = lower value
[66] = locus YLR370C, strain arc18, stronger effect = lower value
[67] = locus YLR384C, strain iki3, stronger effect = lower value
[68] = locus YML120C, strain ndi1, stronger effect = lower value
[69] = locus YMR058W, strain fet3, stronger effect = lower value
[70] = locus YMR125W, strain sto1, stronger effect = lower value
[71] = locus YMR129W, stronger effect = lower value
[72] = locus YMR205C, strain PFK2, stronger effect = lower value
[73] = locus YMR231W, strain pep5, stronger effect = lower value
[74] = locus YNL071W, strain lat1, stronger effect = lower value
[75] = locus YNL183C, strain NPR1, stronger effect = lower value
[76] = locus YNL209W, strain ssb2, stronger effect = lower value
[77] = locus YNL248C, strain rpa49, stronger effect = lower value
[78] = locus YNL322C, strain KRE1 (second series), stronger effect = lower value
[79] = locus YNR049C, strain mso1, stronger effect = lower value
[80] = locus YOR001W, strain rrp6, stronger effect = lower value
[81] = locus YOR070C, strain gyp1, stronger effect = lower value
[82] = locus YOR080W, strain dia2, stronger effect = lower value
[83] = locus YOR083W, strain WHI5, stronger effect = lower value
[84] = locus YOR106W, strain vam3, stronger effect = lower value
[85] = locus YOR231W, strain MKK1, stronger effect = lower value
[86] = locus YOR265W, strain rbl2, stronger effect = lower value
[87] = locus YOR270C, strain vph1, stronger effect = lower value
[88] = locus YOR290C, strain snf2, stronger effect = lower value
[89] = locus YPL051W, strain arl3, stronger effect = lower value
[90] = locus YPL078C, strain atp4, stronger effect = lower value
[91] = locus YPL106C, strain sse1, stronger effect = lower value
[92] = locus YPL240C, strain hsp82, stronger effect = lower value
[93] = locus YPL256C, strain CLN2, stronger effect = lower value

Measured: normalized growth

COC1=CC(=O)C(C(=O)c2ccccc2)=CC1=O
inactive: [1] 1.01 | [2] 0.992 | [3] 0.993 | [4] 1.01 | [5] 0.977 | [6] 0.988 | [7] 0.978 | [8] 0.972 | [9] 0.991 | [10] 0.971 | [11] 0.977 | [12] 0.978 | [13] 0.996 | [14] 0.987 | [15] 0.966 | [16] 0.981 | [17] 0.964 | [18] 0.965 | [19] 0.938 | [20] 0.949 | locus YDR195W, strain ref2 0.964 | [21] 0.967 | [22] 0.96 | [23] 0.97 | [24] 0.98 | [25] 0.976 | [26] 0.986 | [27] 0.98 | [28] 0.98 | [29] 0.974 | [30] 0.973 | [31] 0.975 | [32] 0.993 | [33] 0.975 | [34] 1 | [35] 0.986 | [36] 0.955 | [37] 0.987 | [38] 0.967 | [39] 0.966 | [40] 1.02 | [41] 1.02 | [42] 0.996 | [43] 0.968 | [44] 0.971 | [45] 1.02 | [46] 0.956 | [47] 0.941 | [48] 0.974 | [49] 0.988 | [50] 1.01 | [51] 0.94 | [52] 0.991 | [53] 0.993 | [54] 0.97 | [55] 0.972 | [56] 1 | [57] 0.98 | [58] 0.976 | [59] 1.02 | [60] 0.988 | [61] 0.997 | [62] 0.975 | [63] 0.981 | [64] 0.983 | [65] 0.946 | [66] 0.959 | [67] 0.979 | [68] 1 | [69] 0.966 | [70] 0.987 | [71] 1 | [72] 1 | [73] 0.991 | [74] 0.985 | [75] 0.969 | [76] 0.977 | [77] 0.992 | [78] 0.965 | [79] 0.964 | [80] 0.975 | [81] 0.977 | [82] 1 | [83] 0.991 | [84] 0.992 | [85] 1.04 | [86] 0.986 | [87] 1.01 | [88] 0.965 | [89] 0.984 | [90] 0.975 | [91] 0.927 | [92] 0.977 | [93] 1.04

COC1=CC(=O)C(O)=C/C1=C\C=C\c1ccccc1
active: [1] 0.0637 | [2] 0.0627 | [3] 0.0587 | [4] 0.0684 | [5] 0.0623 | [6] 0.075 | [7] 0.0792 | [8] 0.0663 | [9] 0.068 | [10] 0.0594 | [11] 0.0807 | [12] 0.0651 | [13] 0.064 | [14] 0.0619 | [15] 0.0757 | [16] 0.244 | [17] 0.0607 | [18] 0.068 | [19] 0.292 | [20] 0.166 | locus YDR195W, strain ref2 0.115 | [21] 0.0591 | [22] 0.0652 | [23] 0.0631 | [24] 0.0929 | [25] 0.0583 | [26] 0.0597 | [27] 0.064 | [28] 0.0626 | [29] 0.0792 | [30] 0.076 | [31] 0.0935 | [32] 0.0686 | [33] 0.0977 | [34] 0.0694 | [35] 0.0665 | [36] 0.0868 | [37] 0.0562 | [38] 0.205 | [39] 0.064 | [40] 0.114 | [41] 0.111 | [42] 0.0751 | [43] 0.0609 | [44] 0.0603 | [45] 0.104 | [46] 0.0766 | [47] 0.0861 | [48] 0.0623 | [49] 0.0609 | [50] 0.0637 | locus YJL187C, strain SWE1, stronger effect = lower value 0.0601 | [51] -0.00301 | [52] 0.073 | [53] 0.0653 | [54] 0.0623 | [55] 0.0646 | [56] 0.0594 | [57] 0.0594 | [58] 0.0574 | [59] 0.173 | [60] 0.0618 | [61] 0.0601 | [62] 0.0834 | [63] 0.0845 | [64] 0.0656 | [65] 0.127 | [66] 0.0611 | [67] 0.0607 | [68] 0.0568 | [69] 0.0632 | [70] 0.0692 | [71] 0.0614 | [72] 0.088 | [73] 0.068 | [74] 0.0619 | [75] -0.000893 | [76] 0.0644 | [77] 0.0693 | [78] 0.068 | [79] 0.0603 | [80] 0.069 | [81] 0.0623 | [82] 0.0977 | [83] 0.0654 | [84] 0.0683 | [85] 0.109 | [86] 0.0614 | [87] 0.0968 | [88] 0.0813 | [89] 0.0697 | [90] 0.0641 | [91] 0.102 | [92] 0.0581 | [93] 0.131
